Measured values from PubChem BioAssay (EPA / NIEHS).
Active and inactive are the calls of the source. Rule for the calls: active = hit-call score of the fitted dose curve at least 0.9, where 1 is the maximum; inactive = score below 0.9.

What follows are compounds tested against Hepatocyte nuclear factor 6 (Homo sapiens) (UniProt Q9UBC0) (assay: ATG_HNF6_CIS: Attagene CIS-FACTORIAL HepG2 Assay for human Hepatocyte Nuclear Factor 6 (HNF6) (AID 2282952)). Conditions: HepG2 Attagene cis-factorial HNF6 reporter transcription; actives raise or lower the signal.
Sequence of Hepatocyte nuclear factor 6 (Homo sapiens) (Q9UBC0 whole entry, looked up): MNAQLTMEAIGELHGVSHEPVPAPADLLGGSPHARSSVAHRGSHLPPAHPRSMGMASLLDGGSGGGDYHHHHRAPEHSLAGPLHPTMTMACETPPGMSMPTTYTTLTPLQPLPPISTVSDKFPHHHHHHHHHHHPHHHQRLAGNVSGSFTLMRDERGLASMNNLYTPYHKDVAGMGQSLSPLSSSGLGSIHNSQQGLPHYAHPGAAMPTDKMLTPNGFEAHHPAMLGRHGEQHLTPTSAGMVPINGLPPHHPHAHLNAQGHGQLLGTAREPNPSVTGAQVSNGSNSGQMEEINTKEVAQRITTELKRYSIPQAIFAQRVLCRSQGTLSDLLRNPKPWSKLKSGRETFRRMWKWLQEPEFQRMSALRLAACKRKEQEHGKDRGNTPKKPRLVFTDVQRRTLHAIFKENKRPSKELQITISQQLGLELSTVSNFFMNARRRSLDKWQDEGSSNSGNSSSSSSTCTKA
Description: ATG_CIS is a cell-based, multiplexed-readout assay that uses HepG2, a human liver cell line, with measurements taken at 24 hours after chemical dosing in a 24-well plate.ATG_HNF6_CIS is one of 52 assay component(s) measured or calculated from the ATG_CIS assay. It is designed to make measurements of mRNA induction, a form of inducible reporter, as detected with fluorescence intensity signals by Reverse transcription polymerase chain reaction (RT-PCR) and Capillary electrophoresis technology.Data from the assay component ATG_HNF6_CIS was analyzed into 1 assay endpoint. This assay endpoint, ATG_HNF6_CIS, was analyzed with bidirectional fitting relative to DMSO as the negative control and baseline of activity. Using a type of inducible reporter, measures of mRNA for gain or loss-of-signal activity can be used to understand the reporter gene at the transcription factor-level as they relate to the gene ONECUT1. Furthermore, this assay endpoint can be referred to as a primary readout, because this assay has produced multiple assay endpoints where this one serves a reporter gene function. To generalize the intended target to other relatable targets, this assay endpoint is annotated to the dna binding intended target family, where the subfamily is homeobox protein.
Human liver HepG2 cells are transiently transfected with multiple reporter transcription units (MRTUs) in 6-well plates using FuGene 6 reagent (Roche; 3 ml FuGene/1 mg DNA). The MRTU constructs are regulated by a cis-regulating element (promoter). […] A major difference between the CIS and TRANS system is that in CIS activities of endogenous TFs are measured, whereas the TRANS assay evaluates changes in activities of exogenous, chimeric NR-Gal4 proteins. […] At the end of 24 hour incubation, total RNA was isolated using TriZol reagent (Invitrogen). The isolated RNA is then reverse-transcribed using oligo(dT) primer and Mo-MLV reverse transcriptase (Invitrogen) with DNAse I (Ambion) treatment for 30 min. The one-tenth of the produced cDNA was amplified by PCR using Taq DNA polymerase (Invitrogen) and two reporter sequence-specific primers. The PCR products were fluorescently labeled by primer extension with 6-arboxyfluorescein (6-FAM) 5'-labeled reporter sequence-specific primer (2 min at 95 C, 20 s at 68 C and 10 min at 72 C) and these products were digested with 5U of HpaI (New England Biolabs) for 2h at 37 C. The fragments were purified using Qiaquick PCR columns (Qiagen), analyzed on an ABI 3130xL genetic analyzer (Applied Biosystems) with peak positions identified by using a set of X-rhodamine (ROX)-labeled MapMarker1000 molecular weight standards (BioVentures). The raw capillary electrophoresis data was processed using Attagraph software (Attagene).

Row | Structure (SMILES) | outcome | AC50
1 | CCCC(C)C(O)CC (stereo not given) | inactive | –
2 | CCCC[O][Al]([O]CCCC)[O]CCCC | inactive | –
3 | CCCCCCCCc1ccc(S(=O)(=O)O)cc1 | – | 167 µM (active)
4 | O=C1CCCC=CCCCCCCCCCC1 | inactive | –
5 | CC(C)c1ccccc1O | inactive | –
6 | CCCC(=O)C(CC)Sc1ccoc1C (stereo not given) | inactive | –
7 | C[Si]1(C)O[Si](C)(C)O[Si](C)(C)O1 | inactive | –
8 | CCCC[P+](CCCC)(CCCC)CCCC | inactive | –
9 | C=Cc1ccc(C)cc1 | inactive | –
10 | C=CCOC(=O)CCCCCC | inactive | –
11 | CC1(C)O[C@@H]2C[C@H]3[C@@H]4CCC5=CC(=O)C=C[C@]5(C)[C@@]4(F)[C@@H](O)C[C@]3(C)[C@]2(C(=O)CO)O1 | inactive | –
12 | CC(C)(C)c1ccc(C(=O)O)cc1 | inactive | –
13 | CC(C=O)Cc1ccc(C(C)(C)C)cc1 (stereo not given) | inactive | –
14 | CC(=O)OCCCc1ccccc1 | inactive | –
15 | FC(F)(F)COCC(F)(F)F | inactive | –
16 | Cc1ccc(OC(=O)c2ccccc2O)cc1 | inactive | –
17 | C1CCOC1 | inactive | –
18 | OC[C@H]1O[C@@H]2O[C@H]3[C@H](O)[C@@H](O)[C@@H](O[C@H]4[C@H](O)[C@@H](O)[C@@H](O[C@H]5[C@H](O)[C@@H](O)[C@@H](O[C@H]6[C@H](O)[C@@H](O)[C@@H](O[C@H]7[C@H](O)[C@@H](O)[C@@H](O[C@H]8[C@H](O)[C@@H](O)[C@@H](O[C@H]9[C@H](O)[C@@H](O)[C@@H](O[C@H]1[C@H](O)[C@H]2O)O[C@@H]9CO)O[C@@H]8CO)O[C@@H]7CO)O[C@@H]6CO)O[C@@H]5CO)O[C@@H]4CO)O[C@@H]3CO | inactive | –
19 | CCCCCCCCC=CCCCCCCCC1=NCCN1CCO | inactive | –
20 | O=C(O)CCCCCCCCC(=O)O | inactive | –

Row | Structure (SMILES) | outcome | AC50
21 | Cc1ncc([N+](=O)[O-])n1CCO | inactive | –
22 | CCC1(C)NC(=O)NC1=O (stereo not given) | inactive | –
23 | CCCCCCCCCCCCCCCC(=O)OC/C=C(C)/C=C/C=C(C)/C=C/C1=C(C)CCCC1(C)C | inactive | –
24 | CC1(C)C(=O)N(Cl)C(=O)N1Br | inactive | –
25 | CC(=O)CC(=O)Nc1ccccc1 | inactive | –
26 | O=C(CC(=O)c1ccccc1)c1ccccc1 | – | 145 µM (active)
27 | Cc1ccc(C)o1 | inactive | –
28 | C=CC(=C)CCCC(C)(C)OC(C)=O | inactive | –
29 | CCC(Cl)C(Cl)C(Cl)CC(Cl)C(Cl)C(C)Cl (stereo not given) | inactive | –
30 | CC1=C(Br)C(=O)C(Br)=C/C1=C(/c1ccccc1S(=O)(=O)O)c1cc(Br)c(O)c(Br)c1C | inactive | –
31 | CCN(CCC#N)c1ccc(N=Nc2ccc([N+](=O)[O-])cc2)cc1 | inactive | –
32 | C=CCN(CC=C)CC=C | inactive | –
33 | CCCC(=O)OC(C)(C)Cc1ccccc1 | inactive | –
34 | C=COCCOCCOC=C | inactive | –
35 | Cc1ccc(S(=O)(=O)Oc2ccc(N=Nc3ccc(-c4ccc(N=Nc5c(O)ccc6cc(S(=O)(=O)O)cc(S(=O)(=O)O)c56)c(C)c4)cc3C)cc2)cc1 | inactive | –
36 | CCC(=O)OCCOc1ccccc1 | inactive | –
37 | COC(=O)c1ccc(C)cc1C1=NC(C)(C(C)C)C(=O)N1 (stereo not given) (tested in a mixture with another compound) | inactive | –
38 | COc1ccc(CCN2CCC(Nc3nc4ccccc4n3Cc3ccc(F)cc3)CC2)cc1 | inactive | –
39 | COc1ccccc1N=Nc1c(S(=O)(=O)O)cc2cc(S(=O)(=O)O)cc(NC(C)=O)c2c1O | inactive | –
40 | C=C(C#N)C(=O)OCC | inactive | –
